GalR3 antagonist – GalR3 antagonists in HEK293 cells, primary screen, cell-based, fluorescence readout; Galanin receptor type 3 (Homo sapiens), O60755; 360,000 compounds, 0.44% hits; inhibition, % at 3 µM; HEK293 GalR3-CNG cAMP membrane potential fluorescence; galR3 body fused to GalR1 C-terminus; AID 651719, 2012;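 active means inhibition above the screen-wide average plus 3 SD, cut at about 13% in these data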;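 further: forskolin and galanin both at EC90 stimulate the cells; cAMP rise reported by CNG channel membrane potential dye signal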
Target sequence (O60755 1-299 limits assumed): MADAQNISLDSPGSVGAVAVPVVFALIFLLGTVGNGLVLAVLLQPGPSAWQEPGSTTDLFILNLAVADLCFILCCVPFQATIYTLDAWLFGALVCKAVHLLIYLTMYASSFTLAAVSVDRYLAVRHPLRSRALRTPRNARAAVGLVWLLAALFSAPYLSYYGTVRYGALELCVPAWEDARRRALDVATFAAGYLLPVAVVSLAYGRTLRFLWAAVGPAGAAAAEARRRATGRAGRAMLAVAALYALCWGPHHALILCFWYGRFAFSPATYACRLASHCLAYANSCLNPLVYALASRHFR
SMARCA2 act – SMARCA2 (BRM) function activators, primary screen, cell-based, luminescence, high throughput | MG213 cells, MMTV-luciferase reporter, dexamethasone, overnight | activation, % at 9.1 µM | 370,000 compounds, 1% hits | AID 652017, 2013; in the data active means activation above about 7.8%
HIF act – HIF pathway transcriptional activators, primary screen, cell-based, U2OS HRE-luciferase, luminescence; activation, % at 7.5 µM (by protocol); 300,000 compounds, 0.32% hits; U2OS HRE-luciferase reporter; normalized: DMSO 0%, desferrioxamine 100%;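 active means mean activation of at least 10% of the iron chelator positive control signal, with at least half of replicates also reaching 10%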
FXN GAA850 act – FXN promoter activators, primary screen, cell-based, luciferase luminescence, HEK293 lucGAA850. HEK293 lucGAA850 FXN promoter luciferase reporter, 24 h; percent of 10 µM SAHA response. activation, % at 6 µM. 360,000 compounds, 0.56% hits;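 active means activation above the average of all compounds screened plus 3 SD, cutoff fixed separately per campaign, cut at about 7.5% in these data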
Hsp70 activator – Hsp70 transcriptional activators, primary screen, cell-based, HeLa, Hsp70 promoter luciferase, luminescence, 10 µM; 200,000 compounds, 0.04% hits; activation, % at 10 µM; HeLa Hsp70 promoter luciferase reporter; scaled: vehicle 0, proteasome-inhibitor control 100%; AID 1203, 2008;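 active means activation above the mean across all tested compounds plus 3 SD, cutoff set per campaign, cut at about 5.5% in these data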
SMARCA2 act conf – SMARCA2 (BRM) function activators, confirmation, cell-based, luminescence, triplicate; AID 652260, 2013; activation, % at 9.1 µM; shares compounds with SMARCA2 act; MG213 cells, MMTV-luciferase with dexamethasone, overnight; MG213 cells expressing E1A, Rb sequestered; DMSO wells 0%, reference activator 100%; 3,500 compounds, 30% hits;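 active means activation above its plate's cutoff, the mean activation of tested wells plus 3 SD, cut at about 7.9% in these data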
VP16 Luc act – GAL4-VP16 luciferase reporter activation, counter-screen for SMARCA2 (BRM) activator project, cell-based, pG5luc, luminescence, high throughput; shares compounds with SMARCA2 act; HEK293 GAL4-VP16 pG5luc reporter; scaled: DMSO wells 0%, SAHA wells 100%; activation, % at 9.1 µM; 3,500 compounds, 41% hits;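 active means activation above the solvent-only control well mean plus 3 SD, averaged across control plates, cut at about 5.2% in these data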
Hits are given with their value; - = inactive; . = no result given. A selection: hits, their analogues and other compounds. The true share with any hit is near 2.2%.

SMILES	GalR3 antagonist	SMARCA2 act	HIF act	FXN GAA850 act	Hsp70 activator	SMARCA2 act conf	VP16 Luc act
Cc1ccc(NC(=O)c2cccc3cccnc23)cc1	-	8.2	-	-	.	19.8	9.1
O=C(CN1C(=O)NC2(CCc3ccccc32)C1=O)NCc1ccc(F)cc1 (stereo not given)	-	-	.	-	.	.	.
O=C(CN1C(=O)NC2(CCc3ccccc32)C1=O)NCC(=O)Nc1ccc(F)cc1 (stereo not given)	-	8.2	.	-	.	-	-
CCc1nc2ccc(C(=O)Nc3ccc(NC(C)=O)cc3)cn2c1N(CCC(C)C)CCN(C)C	-	8.4	.	-	.	-	-
Cc1ccc(C)c(NC(=O)c2cc(-c3cc(C)c(C)cc3O)n[nH]2)c1	-	11	-	-	.	-	5.9
COC(=O)c1cc(S(=O)(=O)N2CCCC2=O)c(Cl)cc1Cl	-	8.0	-	-	.	-	-
COCCNC(=O)C(=O)N/N=C/c1ccccc1C(F)(F)F	-	11	-	-	-	-	-
CC(C)c1cc(C(C)C)c(S(=O)(=O)N2CCC(C(=O)NCc3cccs3)CC2)c(C(C)C)c1	.	-	.	.	.	.	.
CCOC(=O)Cn1nc(NC(=O)c2ccc(C(=O)OC)cc2)cc1C	-	10.9	-	-	.	9.4	-
O=C(COC(=O)c1cccnc1Cl)Nc1nc(-c2ccccc2)cs1	-	9.9	-	-	-	-	-
CCN(CC)C(=O)CN1C(=O)C2CCCCN2C(=O)c2ccccc21 (stereo not given)	.	-	.	.	.	.	.
O=[N+]([O-])c1ccc2c(c1)-c1ccccc1C2=NO	-	-	.	-	.	.	.
COc1ccc(C(=O)N/N=C/c2cccnc2)cc1	-	11	-	-	.	-	-
O=C(Nc1cccc(N=Cc2cc(Cl)cc(Br)c2O)c1)c1ccco1	-	-	.	-	-	.	.
O=C1c2ccccc2C(=O)N1c1ccc(Cl)cn1	-	8.1	-	-	-	-	-
O=c1c2ccccc2nc2c3ccccc3c(NCCN3CCOCC3)nn12	-	33.2	25.7	.	-	44.7	-
O=C(Nc1cc2c(cc1Br)OCCO2)c1cccs1	-	10	-	-	-	-	9.0
Cc1ccc(S(=O)(=O)N(C)Cc2ccc(C(=O)N/N=C3\CC(=O)CC(C)(C)C3)cc2)cc1	-	10.4	-	-	-	-	-
CC(C)(C)C(=O)N1CCN(c2ccc(NC(=O)c3ccc([N+](=O)[O-])o3)cc2)CC1	-	9.8	-	-	.	-	-
Nc1ccc(F)c(CN2CCN(c3ncc(Cc4ccccc4)cn3)CC2)c1	-	-	.	.	.	.	.
CC(C)(C)c1nnc(NC(=O)Nc2ccc(Cl)cc2)s1	-	-	-	-	.	.	.
CN1CCN(C(c2ccc(F)cc2)c2ccc3cccnc3c2O)CC1 (stereo not given)	.	.	.	-	.	.	.
O=C(CSc1nnc2ccccn12)Nc1ncc(Cl)cc1Cl	-	9.5	-	-	-	8.4	-
O=C(O)C1C(C(=O)Nc2ccc(Cl)cc2)C2C=CC1C21CC1 (stereo not given)	-	8.7	-	-	-	-	-
c1ccc(CNc2ncnc3c2cnn3-c2ccccc2)cc1	-	-	-	-	-	.	.
SMILES	GalR3 antagonist	SMARCA2 act	HIF act	FXN GAA850 act	Hsp70 activator	SMARCA2 act conf	VP16 Luc act
COc1cccc(-c2nnc(SCc3cccnc3)o2)c1	-	10.1	-	-	-	-	6.6
CC(C)(C)S(=O)N1C[C@@H]2CC(=O)C=C2[C@H]1CCO (stereo not given in full)	-	-	.	.	.	.	.
COc1ccc(OC)c2c1C(=O)c1ccccc1C2=O	-	-	-	.	-	.	.
c1ccc(Nc2nc(-c3cccs3)cs2)nc1	-	-	-	-	-	.	.
CCCOc1ccc(C(=O)Nc2cccnc2)cc1	-	-	-	-	.	.	.
COc1cc2c(cc1OC)-c1cc(NCc3ccccn3)nc(=O)n1CC2	-	-	-	-	-	.	.
Cc1ccc(OCC(=O)N/N=C\c2ccc(O)c([N+](=O)[O-])c2)c([N+](=O)[O-])c1	-	-	-	-	-	.	.
CCC(=O)c1ccc(OCC(=O)Nc2ccc3c(c2)OCCO3)cc1	-	-	.	-	.	.	.
Cc1cc(C(=O)N/N=C/c2cccc(Cl)c2Cl)no1	-	10.7	-	-	-	-	8.8
COc1ccc(C(=O)Nc2ccnn2C2CCN(C(=O)c3cnsn3)CC2)cc1	-	8.9	-	-	.	-	-
COC(=O)c1cc(-c2ccc(Br)cc2)on1	.	-	-	-	-	.	.
S=c1[nH]nc(-c2n[nH]c3c2CCC3)n1N=Cc1ccc(Br)s1	.	-	.	.	.	.	.
NC(=O)C(C1=CCCCC1)c1ccccc1 (stereo not given)	-	-	.	-	.	.	.
Cc1ccc(C(=O)Nc2nnc(C)s2)cc1	-	13.0	-	-	-	-	16.4
Nc1cccc(N=[N+]([O-])c2cccc(N)c2)c1	-	8.8	.	-	.	12.5	6.9
Cn1cc([N+](=O)[O-])c(C(=O)Nc2ccc(-c3nc4ccccc4[nH]3)cc2)n1	-	9.8	-	-	-	10.7	7.6
CCOc1nc(-c2ccc(OC)cc2)ccc1-c1noc(-c2cccnc2)n1	.	.	.	.	-	.	.
CC(C)[C@H](N)C(=O)N[C@H](C(=O)N1CCC2CCN(S(=O)(=O)c3ccccc3)CC21)C(C)C (stereo not given in full)	.	-	.	.	.	.	.
COc1ccc(/C=N/Nc2cc(C)nc3ccc(Br)cc23)cc1	-	9.4	-	-	.	-	-
CC(=NNc1cc(C)c2cc(C)ccc2n1)c1ccccn1	-	-	.	.	.	.	.
COc1ccc(CNC(=O)CN=C2NC(=O)C(c3ccccc3)(c3ccccc3)N2)cc1	-	11.5	.	-	-	-	-
Cc1ccc(S(=O)(=O)N2CCN(C(=O)c3cccn3C)CC2)cc1	.	-	.	.	.	.	.
Cc1ccc(-n2c(SCc3cccc4ccccc34)nnc2-c2ccccn2)cc1	.	-	.	.	.	.	.
S=c1nccc(-c2ccc(Cl)cc2)[nH]1	-	8.1	-	-	.	-	-
Cc1cccn2cc(-c3c[nH]c4ccccc34)nc12	-	16.6	-	-	-	-	10.4
Cc1ccc(NC(=O)c2cc(C)on2)cc1	-	8.7	-	-	-	-	18.1
CC(C)Oc1ccc(C(=O)OCC(=O)c2ccc[nH]2)cc1	-	11.6	.	-	.	9.4	7.3
O=C1CCCCC1Sc1nnc(Nc2ccccc2)s1 (stereo not given)	-	8.8	-	-	-	-	7.7

Source: PubChem BioAssay (several laboratories)
